TDP1 cell CPT – growth inhibition of DT40 Tdp1-/-;hTDP1 cells with camptothecin (screen for TDP1 inhibitors); chicken DT40 Tdp1-/-;hTDP1 cells + 20 nM CPT, ATP luminescence, 48 h; Potency, µM (top dose mostly 46.2 µM), for inactives: top-dose activity change, negative = growth inhibition, usual class: inhibitors; 420,000 tested, 12% active; also: potency is read from the fitted curve at half-maximal effect; % is scaled to controls: 0 for no effect and ±100 for the full control effect; nearly all actives have a fitted effect of over 55% in size
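Chicken DT40 Tdp1-/- cells stably complemented with human TDP1 were seeded at 400 cells/well in medium containing 20 nM camptothecin, exposed to pin-transferred compounds, and grown at 37 °C for at least 48 hr. Viability was read as ATP luminescence.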
SW480 rerep – DNA re-replication induction in SW480 cells. SW480 DNA re-replication, Hoechst DNA content imaging, 48 h. Potency, µM (doses to about 46.1 µM), without a hit: at the top dose re-replication activation, actives largely listed as activators. 340,000 tested, 1.8% active. AID 624297; also: potency is read from the fitted curve at half-maximal effect; % of control where 0% means no effect; nearly all actives have a fitted effect of over 55% in size
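250 cells/well; 23 nL cpd via pin tool; 48 hr, 37 C, 5% CO2; Hoechst 40 min; imager read of total nuclear intensity, ex 405/em 500-530 nm.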
BCR signal inh – chronic active BCR signaling inhibition. 340,000 tested, 0.05% active. ABC-DLBCL IkBa-CBG/CBR reporter, luminescence ratio, 4 h. Potency, µM (titrated, usually from 46.1 µM), for the others: top-dose activity change, negative = inhibition, usual class: inhibitors; active = well fitted inhibition curve with a large enough effect in the signal ratio, with a control signal flat, not every such curve was filed as active; inconclusive = small, poorly fitted or top-dose-only effect, or effect the other way, or a change in a side signal; the % refers to the signal ratio;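 also: potency is read from the fitted curve at half-maximal effect; plate controls were basal doxycycline-induced cells for no effect and cells given 10 µM MG132 for full effect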
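TMD8 ABC-DLBCL cells carrying doxycycline-inducible green luciferase fused to IkappaBalpha plus unfused red luciferase were exposed to compounds (up to 46 uM) for 4 hrs at 37C. Activity came from the overlap-corrected green/red luminescence ratio.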
MCF10A rerep – induces DNA re-replication in MCF 10a normal breast cells | 350,000 tested, 2.9% active | AID 624296 | Potency, µM (series often up to 46.1 µM), for the others: at the highest dose activity, positive = re-replication, usual class: activators | MCF 10A DNA re-replication, Hoechst nuclear intensity, 48 h; also: potency is read from the fitted curve at half-maximal effect; % of control where 0% means no effect; nearly all actives have a fitted effect of over 50% in size
TDP1 cell noCPT – qHTS for Inhibitors of human tyrosyl-DNA phosphodiesterase 1 (TDP1): qHTS in cells in absence of CPT; DT40 Tdp1-/- hTDP1 cells, no CPT, ATP luminescence, 48 h; Potency, µM (top dose mostly 46.2 µM), without a hit: at the top dose activity change, negative = growth inhibition, most hits filed as inhibitors; 420,000 tested, 15% active; AID 686978, 2013; also: potency is read from the fitted curve at half-maximal effect; % is scaled to controls: 0 for no effect and ±100 for the full control effect; nearly all actives have a fitted effect of over 55% in size
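Compound effects on proliferation are scored in DT40 Tdp1-/-;hTDP1 cells in the absence of CPT. ATP levels (CellTiter-Glo luminescence) are recorded after a ≥48 hr, 37 °C incubation.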
IL1B secr inh – inflammasome signaling inhibition, IL-1 beta readout | THP-1 LPS/ATP IL-1B secretion, AlphaLISA, 16 h; hits give low values | 360,000 tested, 4.7% active | activity change, % at 57.5 µM; in the data active = activity change below about -50%; inconclusive = mostly about -30% to -49%; also: % is scaled to controls: 0 for no effect and ±100 for the full control effect
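THP-1 cells pretreated 1 hr with compounds (up to 57.5 uM final), then stimulated with LPS (250 ng/mL final) plus ATP (1.25 mM final); secreted IL-1B measured by AlphaLISA after 16 hr, decreased signal indicating inhibition.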
The depositor's hits bear a star; [ ] = remark or other dose. The list is not random: actives were taken first. Their share in the collection is about 19%. Unless noted, calls follow the shape of the dose curve; as a rule, active = well fitted curve in the direction sought with a large enough effect; inconclusive = small, poorly fitted or top-dose-only effect, or another doubt; inactive = no such curve, though single readings can be large; an effect the other way counts as inactive or inconclusive.

COc1cc(-c2noc(C)c2C(=O)NCCCN2CCOCC2)cc(OC)c1OC was read as TDP1 cell CPT 13.8%, SW480 rerep -13.5%, BCR signal inh -0.2%, MCF10A rerep inconclusive, TDP1 cell noCPT 29.4% and IL1B secr inh 20.4.
Screening Cc1ccc(NC(=O)CSc2nnnn2-c2cccnc2)c(C)c1 returned TDP1 cell CPT -1.2%, SW480 rerep 2.1%, BCR signal inh 0.9%, MCF10A rerep 15.7%, TDP1 cell noCPT -20.8% and IL1B secr inh 7.1.
Screening COc1ccccc1Oc1ccc(NC(=O)c2ccccc2C)cc1 returned TDP1 cell CPT inconclusive, SW480 rerep -1.7%, BCR signal inh inconclusive, MCF10A rerep 14.3%, TDP1 cell noCPT 23.1µM* and IL1B secr inh -29.1.
Screening c1ccc(CCNc2nc(-c3ccncc3)cs2)cc1 returned TDP1 cell CPT inconclusive, SW480 rerep -0.8%, BCR signal inh inconclusive, MCF10A rerep inconclusive, TDP1 cell noCPT inconclusive and IL1B secr inh -59.6*.
Screening CCn1c(SCC(=O)Nc2ccc(OC)cc2OC)nc2nc3c(cc2c1=O)COC(C)(C)C3 returned TDP1 cell CPT -27.7%, SW480 rerep -5.2%, BCR signal inh -16.0%, MCF10A rerep -0.3%, TDP1 cell noCPT inconclusive and IL1B secr inh inconclusive.
Screening CCN(CC)S(=O)(=O)c1ccc(C(=O)Nc2nnc(CSC)o2)cc1 returned TDP1 cell CPT 8.9%, SW480 rerep -15.5%, BCR signal inh inconclusive, MCF10A rerep 0.4%, TDP1 cell noCPT 23.7% and IL1B secr inh -3.8.
For COc1ccc(N2CCN(C(CNC(=O)C(=O)NCc3cccnc3)c3ccco3)CC2)cc1 (stereo not given) the results were TDP1 cell CPT -11.8%, SW480 rerep 5.0%, BCR signal inh -0.9%, MCF10A rerep 0.8%, TDP1 cell noCPT -3.8% and IL1B secr inh 66.6.
Screening CC(=O)Nc1cccc(-c2ccnc3c2CC(C(=O)Nc2ccc(Cl)cc2)O3)c1 (stereo not given) returned TDP1 cell CPT 16.4µM*, TDP1 cell noCPT 16.4µM* and IL1B secr inh inconclusive.
Cc1nn(C)c2c1c(C(F)(F)F)cc(=O)n2CC(=O)Nc1ccc(F)cc1F was read as TDP1 cell CPT inconclusive and TDP1 cell noCPT -14.7%.
For O=C(NCc1ccccc1Cl)C1CCC(=O)N(CC2CCCCC2)C1 (stereo not given) the results were TDP1 cell CPT -21.1%, SW480 rerep -0.9%, BCR signal inh 5.3%, MCF10A rerep 7.7%, TDP1 cell noCPT -22.0% and IL1B secr inh -3.1.
`COc1ccc(C(=O)Nc2nc(CC(=O)NCCc3cccc(OC)c3)cs2)cc1` gave TDP1 cell CPT inconclusive, SW480 rerep -1.5%, BCR signal inh inconclusive, MCF10A rerep 20.1%, TDP1 cell noCPT 14.6µM* and IL1B secr inh inconclusive.
Screening COc1ccc(C2(OC)Oc3cc(OC)ccc3C(=O)C2(O)OC)cc1 (stereo not given) returned TDP1 cell CPT 23.1µM*, SW480 rerep 16.6%, MCF10A rerep inconclusive, TDP1 cell noCPT inconclusive and IL1B secr inh -73.6*.
`CN(CC(=O)Nc1cccc(C(F)(F)F)c1)Cc1ccccc1` gave TDP1 cell CPT inconclusive, SW480 rerep -0.9%, BCR signal inh 13.8%, MCF10A rerep 13.6%, TDP1 cell noCPT 9.2µM* and IL1B secr inh inconclusive.
`CCc1ccc(C2N=C(N)Nc3nc4ccccc4n32)cc1` (stereo not given) gave TDP1 cell CPT 16.4µM* and TDP1 cell noCPT 18.4µM*.
For Cc1ccc(C(O)c2ncc(-c3ccccc3C(F)(F)F)[nH]2)cc1F (stereo not given) the results were TDP1 cell CPT inconclusive, TDP1 cell noCPT inconclusive and IL1B secr inh 45.2.
`CC(C)[C@H](NC(=O)C1CC(=O)N(c2ccc(F)cc2)C1)C(=O)N1CCCCC1` (stereo not given in full) gave TDP1 cell CPT inconclusive, SW480 rerep -3.6%, BCR signal inh 10.6%, MCF10A rerep 0.9%, TDP1 cell noCPT inconclusive and IL1B secr inh 6.4.
Screening CCCOc1ccc(C(=O)NNC(=S)NC(=O)c2cc(-c3ccc(Cl)cc3)nc3ccccc23)cc1 returned TDP1 cell CPT 23.1µM*, SW480 rerep 13.6%, BCR signal inh inconclusive, MCF10A rerep inconclusive, TDP1 cell noCPT 11.6µM* and IL1B secr inh 14.8.
`Cc1ccc(C2CC(=O)Nc3cc4c(cc32)OCCO4)cc1Br` (stereo not given) gave TDP1 cell CPT 18.4µM* and TDP1 cell noCPT 16.4µM*.
`CCc1nc(Nc2ccc(F)c(Cl)c2)c2c3c(sc2n1)CCCC3` gave TDP1 cell CPT 5.8µM* and TDP1 cell noCPT 5.8µM*.
Screening COc1ccc(C(=O)NNC(=S)NC(=O)c2cc(-c3ccccc3)nc3ccccc23)cc1 returned TDP1 cell CPT inconclusive, SW480 rerep inconclusive, BCR signal inh 7.4%, MCF10A rerep 4.3%, TDP1 cell noCPT 16.4µM* and IL1B secr inh -7.1.
For COc1cc(CN2CCC3(CC2)c2ccccc2[C@@H](NC(=O)c2ccccc2OC)[C@@H]3O)ccc1F the results were TDP1 cell CPT -11.8%[9.04 µM] and TDP1 cell noCPT 18.4µM*.
`CC(C)NC(=O)c1ccc(CN2CCc3ccccc3C2)cc1` gave TDP1 cell CPT -19.9%, SW480 rerep -1.1%, BCR signal inh -0.2%, MCF10A rerep 6.2%, TDP1 cell noCPT inconclusive and IL1B secr inh 18.2.
COc1ccc(Cc2c(C3CCCCC3)nc3c(Cl)cc(C(F)(F)F)cn23)c(C)c1 was read as TDP1 cell CPT 18.4µM*, TDP1 cell noCPT inconclusive and IL1B secr inh 1.3.
For C[C@H](CO)N1C[C@H](C)[C@H](CN(C)C(=O)Nc2cccc(Oc3ccccn3)c2)OCc2cnnn2CCCC1=O the results were TDP1 cell CPT 14.8%, TDP1 cell noCPT inconclusive and IL1B secr inh 8.4.
For O=S(=O)(NCC(c1cccnc1)N1CCN(c2ccccc2F)CC1)c1cccs1 (stereo not given) the results were TDP1 cell CPT 14.6µM*, SW480 rerep -0.8%, BCR signal inh -5.7%, MCF10A rerep 0.3%, TDP1 cell noCPT inconclusive and IL1B secr inh -10.6.
For CCCn1c(SCC(=O)Nc2nc(-c3ccc(OC)cc3)cs2)nc2c1c(=O)n(C)c(=O)n2C the results were TDP1 cell CPT inconclusive, SW480 rerep 15.6%, BCR signal inh 4.7%, MCF10A rerep inconclusive, TDP1 cell noCPT inconclusive and IL1B secr inh -2.3.
`Cc1sc2nc(-c3ccccn3)[nH]c(=O)c2c1-c1ccccc1` gave TDP1 cell CPT 9.2µM*, SW480 rerep 23.1µM*, BCR signal inh inconclusive, MCF10A rerep inconclusive, TDP1 cell noCPT 10.3µM* and IL1B secr inh 92.3.
